Data from PubChem BioAssay (NCI).
This is part of a sample that, as a whole, favours compounds with a hit. Of some 83,000 tested, about 20% had one in any assay.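 Compound tested at a single concentration for 48 hours in 96-well plates; a percent growth value below 10 was scored as active.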 Values without a mark were called inactive. Active and inactive are the calls of the source.

Legend:
Assay in all cases: NCI-60 one-dose screen, 48 h (100 = growth as untreated, 0 = no growth, -100 = all killed)
Conditions in all cases: 10 µM unless noted
[1] = tested on: NCI-H23 lung
[2] = tested on: NCI-H226 lung
[3] = tested on: NCI-H322M lung
[4] = tested on: HOP-62 NSCLC
[5] = tested on: NCI-H460 lung
[6] = tested on: HOP-92 NSCLC
[7] = tested on: A549/ATCC NSCLC
[8] = tested on: 786-0 renal
[9] = tested on: COLO 205 colon
[10] = tested on: DU-145 prostate
[11] = tested on: K-562 leukemia
[12] = tested on: MALME-3M melanoma
[13] = tested on: MDA-MB-231 breast
[14] = tested on: RXF 393 renal
[15] = tested on: SF-268 CNS
[16] = tested on: SF-295 CNS
[17] = tested on: SF-539 CNS
[18] = tested on: UACC-257 melanoma
[19] = tested on: M14 melanoma
[20] = tested on: NCI-H522 lung

Row | Compound | growth [1] | growth [2] | growth [3] | growth [4] | growth [5] | growth [6] [%] | growth [7] | growth [8] | growth [9] | growth [10] | growth [11] | growth [12] | growth [13] | growth [14] | growth [15] | growth [16] | growth [17] | growth [18] | growth [19] | growth [20]
1 | C[C@@H](C(=O)O)c1ccc2c3cc(Cl)ccc3n(Cc3cc(=O)oc4ccc(Cl)cc34)c2c1 | 95.6% | 103% | 86.3% | 103% | 111% | 108 | 102% | 95.9% | 113% | 103% | 98.2% | 89.5% | 106% | 116% | 93.4% | 103% | 102% | 104% | 100% | 
2 | CCOC(=O)C/C(=C\c1ccccc1)C(C)=O | 104% | 98.7% | 114% | 73.4% | 112% | 92.2 | 67.4% | 101% | 102% | 109% | 87.6% | 105% | -43.5% (active) | 115% | 102% | 98.5% | 105% | 82.8% | 91.9% | 
3 | Cc1cc(C)c(NC(=O)c2sc3nc4c(cc3c2N)CCCC4)c(C)c1 | 59.8% | 78.6% | 88.7% | 24.1% | 28.8% | 52.3 |  | 47.3% | 42.6% | 70.3% | 12.4% | 44.7% | 71.8% | 57.9% | 48.8% | 29.2% | 26.9% |  | 24.5% | 
4 | COC(=O)[C@]12CC[C@@H](C)[C@H](C)[C@@H]1C1=CC(=O)[C@@H]3[C@@]4(C)C[C@@H](O)[C@H](O)[C@@]5(C)COC(=C45)C[C@@]3(C)[C@]1(C)CC2 | 76.9% | 81.6% | 88.4% | 50.8% | 34.6% | 45.6 |  | 78.5% | 40.8% | 92.7% | 14.2% | 68% | 45.8% | 63.1% | 80.8% | 61.3% | 54.1% |  | 27.4% | 
5 | N#CC1c2ccccc2-c2ccccc2N1C(=O)c1ccccc1 (stereo unspecified) | 22.6% | 17.8% | 57% | 48.7% | 18.1% | 45.2 | 31.8% | 17% | -1.39% (active) | 11.9% | 41.5% | 84% | 16.6% | 31.7% | 34.4% | 4.01% (active) | 0.949% (active) | 75.9% | 2.12% (active) | 
6 | Cc1nn2c(-c3nc4cc(Cl)c(Cl)cc4[nH]3)c(-c3ccc(F)cc3)nc2s1 | 55.8% | 4.31% (active) | -20% (active) | -36.8% (active) | -13.4% (active) |  | 5.51% (active) | -79.5% (active) | 17.7% | 52.8% | 68% |  | -12.9% (active) | -5.06% (active) | 28% |  | 6.21% (active) | -21% (active) | 30.1% | 65.2%
7 | CCN1CCN(C(=O)[C@@]2(C)CC[C@]3(C)CC[C@]4(C)C(=CC(=O)[C@@H]5[C@@]6(C)CC[C@H](OCCC#N)C(C)(C)[C@@H]6CC[C@]54C)[C@@H]3C2)CC1 | 87.9% | 89.9% | 106% | 100% | 99.9% |  | 84.1% | 51% | 95.7% | 97% | 31.8% | 65.3% | 97.5% | 85% | 90.4% | 84% | 80.4% | 88.4% | 96% | 95.4%
8 | Cc1ccc(-c2nn(Cc3cn(-c4cc(C)nc5ccccc45)nn3)c3ncnc(N)c23)cc1 | 68.7% | 35% | 40.6% | 60.4% | 68.4% |  | 44.1% | 48.6% | 54.7% | 47.8% | 53.2% | 52.5% | 33.1% | 27.3% | 35.8% | 66.5% | 74.7% | 42.5% | 52.7% | 55.5%
9 | CC(=O)OC(C)COc1ccc(-c2ccccc2)cc1 (stereo unspecified) | 107% | 106% | 121% | 102% | 105% |  | 54.9% | 93.4% | 104% | 101% | 97.9% | 118% | 103% | 104% | 96.1% | 97.5% | 101% | 74.3% | 92.1% | 84.4%
10 | C=CC(=O)N[C@H](Cc1ccc(-c2cc(Cl)cc(Cl)c2)cc1)[C@H](O)[C@@H](O)C(=O)O | 93.6% | 71.3% | 100% | 87.3% | 94.9% |  | 72% | 92.2% | 91.9% | 102% | 85% | 90.1% | 98.9% | 101% | 102% | 82.8% | 99.6% | 74.4% | 86.3% | 59.1%
11 | O=Cc1nc2ccccc2[nH]1 | 97.9% | 97.6% | 110% | 90.1% | 109% |  | 84.5% | 101% | 106% | 105% | 97.6% | 104% | 94.9% | 112% | 104% | 101% | 97.5% |  | 90.9% | 84.8%
12 | COC(=O)c1cc(=O)nc(N/N=C/c2ccc(C)cc2)s1 | 107% | 98.5% | 108% | 98.6% | 106% |  | 101% | 103% | 114% | 114% | 96.1% | 94.3% | 113% | 111% | 104% |  | 102% | 97.5% | 99.1% | 91.9%
13 | Cn1c(/C(C#N)=C/c2ccc3ccccc3c2)cc2ccccc21 | 19.4% | 40.5% | 48.9% | 38.2% | 6.27% (active) |  | 29.8% | 34.1% | 2.87% (active) | 14.9% | 13.9% | 46.5% | 5.53% (active) | 41.1% | 42.9% | 3.45% (active) | 3.9% (active) | 84.8% | 5.87% (active) | 27.1%
14 | CC1(C)CC[C@]2(CO)CC[C@]3(C)C(=CC[C@@H]4[C@@]5(C)CC[C@H](NCO)C(C)(C)[C@@H]5CC[C@]43C)[C@@H]2C1 | -64.8% (active) | 43.1% | 7.27% (active) | -32.1% (active) |  | 22.2 | -50% (active) | -80% (active) | -71.5% (active) | -49.9% (active) | -36.8% (active) | -76.3% (active) | -80% (active) | -88% (active) | 63.1% | -30.5% (active) | -18.5% (active) | 10.5% | -53% (active) | -29.5% (active)
15 | COc1ccc(OCC(CO)N2CCN(c3ccccc3)CC2)cc1 (stereo unspecified) | 103% | 106% | 115% | 118% | 116% |  | 100% | 101% | 96.3% | 111% | 126% | 82.7% | 97% | 119% | 95.8% | 101% | 98.5% | 96.1% | 99.8% | 99.4%
16 | CC(C)(C)c1nc(-c2ccc(O)c(O)c2)cs1 | 68.8% | 93.7% | 93.2% | 66.7% | 33.1% |  | 55.7% | 77.5% | 92.6% | 66.3% | 50% | 86.8% | 54.3% | 72% | 67.1% | 61.6% | 57.7% | 76.2% | 43.2% | 21%
17 | O=c1[nH]ncc(Br)c1Br | -57% (active) | 112% | 94.7% | 90.2% | 65.9% |  | 69.3% | 71.6% | 22.4% | 54.4% | 3.3% (active) | -7.27% (active) | 28.7% | -85.5% (active) | -18.3% (active) | 102% | 93.5% | -36.7% (active) | -84.8% (active) | -41.3% (active)
18 | Nc1c(C(=O)Nc2cccc(Cl)c2)sc2ncc(Cl)cc12 | 87% | 75.7% | 64.7% | 73% | 13.8% |  | 43.4% | 85.4% | 79.6% | 56.7% | 80.6% | 69.8% | 83.7% | 83.5% | 63.5% |  | 60.8% | 100% | 88.2% | 97.4%
19 | COc1cccc(NC(=O)c2sc3nc4c(cc3c2N)C(=O)CCC4)c1 | 21.8% | 74.9% | 56.5% | 27.8% | 1.73% (active) |  |  | 41.1% | 0.646% (active) | 11.8% | 5.55% (active) | 50.1% | 14.7% | 41% | 39.2% |  | -7.27% (active) | 66.5% | 12.5% | -21.1% (active)
20 | Cc1cc2nc3c4cc(Cl)ccc4n(CCN(C)C)c3nc2cc1C | 10.7% | 10.4% | 9.53% (active) | 22.1% | 1.36% (active) |  | 3.82% (active) | 14.3% | -49.6% (active) | 15.3% | 3.43% (active) | -45.5% (active) | 7.77% (active) | -0.246% (active) | 33.3% | 11.4% | 14.1% | 38.7% | -45.7% (active) | 19.7%
21 | N#CCCCCCn1c2ccccc2c2c3[nH]c(=O)[nH]c(=O)c3c3c4ccccc4n(CCCCCC#N)c3c21 | 55.6% | 65.8% | 42.5% | 15.8% | 34.9% |  | 73.7% | 0.172% (active) | 71.6% | 54.7% |  | 33.7% | -7.94% (active) | 41.4% | 19.6% | 43.7% | -0.187% (active) |  | 66.8% | 
22 | COc1cccc(-c2nn(-c3ccccc3)cc2-c2ccnc(NCCCNS(=O)(=O)c3ccc(Cl)cc3)c2)c1 | 46.9% | 40.3% | 66.8% | 81.8% | 40.9% |  | 39.9% | 37.4% | 15.1% | 67.1% | 11.6% | 74.6% | 23.5% | 46.4% | 56.1% | 24.2% | 62.3% |  | 33.4% | 41.7%
23 | O=C(CCCCCn1c2ccccc2c2c3c(c4c5ccccc5[nH]c4c21)C(=O)N(O)C3=O)N1CCOCC1 | 52% | 19.1% | 74.4% | 11.6% | 35.8% |  | 91.4% | 80.3% | 62% | 69.6% | 33.6% | 113% | 48.2% | 56% | 47.4% | 28.5% | 35.6% |  | 38.6% | 9.19% (active)
